SMILES strings stand for the structures. Inconclusive results are not listed. Where a call stands in place of a potency, no number is given. The source made the active and inactive calls. Calls follow the shape of the dose curve; as a rule, active = well fitted inhibition curve with a large enough effect; inconclusive = small, poorly fitted or top-dose-only effect; inactive = no such curve, though single readings can be large or run the other way.
Potency is read from the fitted curve at half-maximal effect.

The test is described as follows: Secretion counterscreen for inhibitors of the SERCaMP assay screened against the NCATS CANVASS Library (AID 1347390).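 Also: light from luciferase secreted into medium read as a measure of general secretion.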 The following applies: SH-SY5Y constitutive GLuc secretion, luminescence, 20 h; series mostly up to 76.6 µM. The method in brief:
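Natural products are titrated in an 11-point series up to 77 uM onto SH-SY5Y-GLuc STOP cells for 20 h. Secreted reporter activity is measured as coelenterazine-driven luminescence, with Brefeldin A on each plate.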
As to `C=C1CC[C@@H](Br)C(C)(C)[C@]12CC=C(C)C(=O)C2`, the Potency result is “inactive”.

For the molecule `C=CC(CCCCC)C1C(=O)NC(=O)C1C(=O)C1C(/C=C/C)C=CC2CC(C(=O)O)CC(C)C21` (stereo not drawn), the Potency entry is “inactive”.

For the molecule `COc1cc(/C=C/C(=O)OC[C@@H](Cc2ccc(O)c(OC)c2)[C@@H](COC(=O)/C=C/c2ccc(O)c(OC)c2)Cc2ccc(O)c(OC)c2)ccc1O`, the Potency is 38.4 µM (active).

Regarding `C=C[C@@]1(C)CC[C@@H]([C@H](C)C(=O)/C=C/C(C)(C)O)O1`, the Potency entry is “inactive”.

For the molecule `O=C1CC2OCC=C3CN4C5CC3C2[C@@H]2N1c1ccccc1[C@]52C[C@@H]4C1=C[C@H]2C3CC4N(CC[C@@]45c4ccccc4N(C1=O)[C@@H]25)C/C3=C/CO` (stereo partly drawn), the Potency entry is “inactive”.

For `C=C1CC[C@@H](O[C@H]2C[C@@](O)([C@H](C)NC(=O)c3[nH]c(C)c(Cl)c3Cl)[C@H](O)[C@@H](C)O2)[C@@H]2C=C[C@H](C)C(/C(O)=C3/C(=O)[C@H](C(C)C)N([C@@H]4O[C@H](C)[C@H](OC(N)=O)[C@H](OC(C)=O)[C@@H]4OC)C3=O)[C@@H]12` (stereo partly drawn), the Potency entry was “inactive”.

As for `COc1c(O)cc2c(c1O)C(=O)c1c(coc1C)C2=O`, the Potency entry was “inactive”.

In the case of `C=CC(CCCCC)C1C(=O)NC(=O)C1C(=O)C1C2C(C)CC(C(=O)O)CC2CC1(O)C(=O)/C=C/C` (stereo not drawn), the Potency result is “inactive”.

Regarding `C[C@]12CCC[C@](C)(C(=O)O)[C@@H]1CC[C@@]1(C)c3cocc3CC[C@H]21`, the Potency entry was “inactive”.

In the case of `CCC(=O)N[C@@H](C[C@H](C)C(Cl)(Cl)Cl)C(=O)N1C(=O)C=C(OC)[C@@H]1CC(C)C`, the Potency entry was “inactive”.

As for `O=c1cc(-c2ccc(O)c(O)c2)oc2cc(O[C@@H]3O[C@H](CO)[C@@H](O)[C@H](O)[C@H]3O)cc(O)c12`, the Potency entry is “inactive”.

On to `C/C1=C/[C@@H](C)[C@H](O)[C@@H](O)/C=C/CC/C=C/C(=O)O[C@@H]1[C@H](C)C(=O)CCCC1CC(=O)NC(=O)C1`, for which the Potency entry was “inactive”.

Regarding `CC[C@H]1[C@H](C)[C@H](c2cc(OC)c(OC)cc2OC)[C@@H](C)[C@H](c2cc(OC)c(OC)cc2OC)[C@@]12C=C(OC)C(=O)C=C2OC`, the Potency result is “inactive”.

Take `C/C=C(/C)c1c(Cl)c(O)c(C)c2c1Oc1c(Cl)c(O)c(Cl)c(C)c1C(=O)O2`: the Potency entry was “inactive”.

In the case of `C[C@H]1C=C[C@H]2CCCC[C@@H]2[C@H]1C(=O)[C@H]1CC2=C(C(=O)O)CCN2C1=O`, the Potency entry is “inactive”.

For the molecule `C/C=C(/C)c1c(Cl)c(OC)c(C)c2c1Oc1c(Cl)c(O)c(Cl)c(C)c1C(=O)O2`, the Potency result was “inactive”.

Consider `C/C(=C\CC[C@@H](C)[C@H]1CC[C@]2(C)C3=CCC4C(C)(C)[C@@H](O)C[C@@H](O)[C@]4(C)C3[C@H](O)C[C@@]12C)CO` (stereo partly drawn), for which the Potency result is “inactive”.

`COC12OC1(C13OC1(OC)C(=O)c1cc4cc(C)oc(=O)c4c(O)c1C3O)C(O)c1c(cc3cc(C)oc(=O)c3c1O)C2=O` (stereo not drawn): the Potency entry was “inactive”.

The values above are taken from PubChem BioAssay (NCATS).
